Targets with a hit are over-represented here; the source holds about 7,900 in all. About 0.6% of all pairs of compound and target were hits.
Compound: CCCc1cc(C)[nH]c(=O)c1CNC(=O)c1cc(-c2ccnc(N3CCN(C)CC3)c2)cc2c1cnn2C(C)C
Test: log2 fold change, soluble protein after heating vs DMSO (PISA); higher = thermal stabilisation; K562 cells, 10 uM, 30 min; active = over 0.2 and 3.5 SD of the protein, either way, in both replicates (recomputed)
In short: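 Aliquots of K562 cells (2×10^6 cells/mL) treated with 10 μM compound for 30 min were heated for 3 min over 48°C-58°C. After pooling and extraction in PBS with 0.5% NP-40 at 4°C, soluble protein from a 21,000xg, 90 min spin was quantified by TMTpro 16plex LC-MS/MS with channel sums equalised. Thermal stability is expressed against control samples, from duplicates, as a log2 fold change.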

Chain of UniProt P78356 (P78356 whole entry, looked up): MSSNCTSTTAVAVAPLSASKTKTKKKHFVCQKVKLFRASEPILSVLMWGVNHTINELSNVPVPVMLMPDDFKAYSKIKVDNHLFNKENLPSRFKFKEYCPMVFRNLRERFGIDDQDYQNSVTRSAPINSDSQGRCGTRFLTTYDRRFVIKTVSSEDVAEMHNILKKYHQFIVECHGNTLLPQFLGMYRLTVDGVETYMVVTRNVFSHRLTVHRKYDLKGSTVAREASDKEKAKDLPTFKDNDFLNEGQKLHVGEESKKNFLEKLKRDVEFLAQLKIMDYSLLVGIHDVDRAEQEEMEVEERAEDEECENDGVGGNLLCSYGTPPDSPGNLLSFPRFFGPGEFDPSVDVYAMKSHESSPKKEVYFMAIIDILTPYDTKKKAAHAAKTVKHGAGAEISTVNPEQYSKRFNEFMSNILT
Chain of UniProt O43395 (O43395 whole entry, looked up): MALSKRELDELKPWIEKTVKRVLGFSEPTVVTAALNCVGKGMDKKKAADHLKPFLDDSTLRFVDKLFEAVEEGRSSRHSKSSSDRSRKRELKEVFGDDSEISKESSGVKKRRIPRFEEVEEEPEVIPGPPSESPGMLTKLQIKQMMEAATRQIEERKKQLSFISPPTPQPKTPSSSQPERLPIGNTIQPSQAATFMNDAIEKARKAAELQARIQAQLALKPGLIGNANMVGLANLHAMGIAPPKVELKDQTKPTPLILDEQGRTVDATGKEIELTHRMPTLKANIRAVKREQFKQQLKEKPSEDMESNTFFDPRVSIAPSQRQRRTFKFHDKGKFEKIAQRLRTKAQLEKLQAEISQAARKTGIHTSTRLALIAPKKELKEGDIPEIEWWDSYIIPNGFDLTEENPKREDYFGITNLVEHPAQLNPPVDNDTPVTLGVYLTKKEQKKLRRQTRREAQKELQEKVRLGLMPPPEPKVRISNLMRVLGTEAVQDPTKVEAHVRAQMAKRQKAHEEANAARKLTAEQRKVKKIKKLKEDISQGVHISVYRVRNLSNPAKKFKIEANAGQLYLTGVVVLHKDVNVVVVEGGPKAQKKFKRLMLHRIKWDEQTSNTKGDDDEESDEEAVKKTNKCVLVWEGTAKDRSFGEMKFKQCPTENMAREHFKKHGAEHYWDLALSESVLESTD
Chain of UniProt P35998 (P35998 whole entry, looked up): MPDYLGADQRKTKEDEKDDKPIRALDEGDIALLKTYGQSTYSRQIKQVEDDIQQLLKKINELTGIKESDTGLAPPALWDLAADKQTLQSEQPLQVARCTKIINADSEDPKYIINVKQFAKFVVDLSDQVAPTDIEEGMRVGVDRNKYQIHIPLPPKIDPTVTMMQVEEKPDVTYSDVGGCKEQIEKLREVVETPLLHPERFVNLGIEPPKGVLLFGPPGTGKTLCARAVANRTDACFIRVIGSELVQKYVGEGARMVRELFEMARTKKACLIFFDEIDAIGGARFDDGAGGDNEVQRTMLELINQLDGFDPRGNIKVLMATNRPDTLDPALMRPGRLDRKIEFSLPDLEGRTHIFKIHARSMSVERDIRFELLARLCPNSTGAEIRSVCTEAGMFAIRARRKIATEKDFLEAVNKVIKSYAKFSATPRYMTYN
Chain of UniProt Q8NCC3 (Q8NCC3 whole entry, looked up): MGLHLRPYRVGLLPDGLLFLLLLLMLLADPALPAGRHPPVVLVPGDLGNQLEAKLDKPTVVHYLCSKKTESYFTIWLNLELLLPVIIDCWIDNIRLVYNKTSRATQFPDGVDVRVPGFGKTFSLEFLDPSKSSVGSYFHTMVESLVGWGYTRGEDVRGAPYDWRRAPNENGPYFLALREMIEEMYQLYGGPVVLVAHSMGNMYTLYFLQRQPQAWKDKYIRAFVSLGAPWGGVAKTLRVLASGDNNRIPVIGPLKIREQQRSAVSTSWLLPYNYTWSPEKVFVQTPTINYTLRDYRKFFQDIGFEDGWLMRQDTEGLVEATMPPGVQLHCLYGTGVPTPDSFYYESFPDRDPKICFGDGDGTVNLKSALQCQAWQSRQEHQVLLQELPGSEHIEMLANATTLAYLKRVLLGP
Chain of UniProt Q13131 (Q13131 whole entry, looked up): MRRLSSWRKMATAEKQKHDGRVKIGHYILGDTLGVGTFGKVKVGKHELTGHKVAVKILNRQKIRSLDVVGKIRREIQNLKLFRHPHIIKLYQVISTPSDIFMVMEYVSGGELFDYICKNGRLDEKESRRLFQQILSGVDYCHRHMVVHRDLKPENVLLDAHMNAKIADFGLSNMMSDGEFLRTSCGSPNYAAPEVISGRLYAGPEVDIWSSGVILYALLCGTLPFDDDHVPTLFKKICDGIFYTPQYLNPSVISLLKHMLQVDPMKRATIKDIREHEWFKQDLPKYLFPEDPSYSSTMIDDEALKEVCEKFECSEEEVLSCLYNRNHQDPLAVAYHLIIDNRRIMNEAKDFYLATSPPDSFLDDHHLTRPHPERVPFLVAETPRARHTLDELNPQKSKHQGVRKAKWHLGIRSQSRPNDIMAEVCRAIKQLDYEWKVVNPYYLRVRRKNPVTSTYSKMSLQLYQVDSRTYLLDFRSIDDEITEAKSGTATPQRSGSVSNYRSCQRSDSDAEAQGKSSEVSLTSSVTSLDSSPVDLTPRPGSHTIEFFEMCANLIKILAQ
Chain of UniProt Q8WUA2 (Q8WUA2 whole entry, looked up): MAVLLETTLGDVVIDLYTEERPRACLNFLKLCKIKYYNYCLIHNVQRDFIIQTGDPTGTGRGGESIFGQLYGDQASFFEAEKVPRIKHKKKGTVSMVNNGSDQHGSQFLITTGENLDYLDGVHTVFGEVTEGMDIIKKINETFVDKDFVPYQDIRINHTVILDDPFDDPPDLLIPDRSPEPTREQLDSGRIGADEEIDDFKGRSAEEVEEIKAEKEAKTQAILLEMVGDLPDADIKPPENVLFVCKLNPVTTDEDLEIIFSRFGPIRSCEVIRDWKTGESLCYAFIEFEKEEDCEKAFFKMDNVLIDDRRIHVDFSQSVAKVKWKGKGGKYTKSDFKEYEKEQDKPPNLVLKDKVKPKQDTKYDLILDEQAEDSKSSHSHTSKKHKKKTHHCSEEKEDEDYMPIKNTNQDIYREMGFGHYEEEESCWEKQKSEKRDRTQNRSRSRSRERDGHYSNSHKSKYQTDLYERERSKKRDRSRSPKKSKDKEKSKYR
Chain of UniProt Q8NHP8 (Q8NHP8 whole entry, looked up): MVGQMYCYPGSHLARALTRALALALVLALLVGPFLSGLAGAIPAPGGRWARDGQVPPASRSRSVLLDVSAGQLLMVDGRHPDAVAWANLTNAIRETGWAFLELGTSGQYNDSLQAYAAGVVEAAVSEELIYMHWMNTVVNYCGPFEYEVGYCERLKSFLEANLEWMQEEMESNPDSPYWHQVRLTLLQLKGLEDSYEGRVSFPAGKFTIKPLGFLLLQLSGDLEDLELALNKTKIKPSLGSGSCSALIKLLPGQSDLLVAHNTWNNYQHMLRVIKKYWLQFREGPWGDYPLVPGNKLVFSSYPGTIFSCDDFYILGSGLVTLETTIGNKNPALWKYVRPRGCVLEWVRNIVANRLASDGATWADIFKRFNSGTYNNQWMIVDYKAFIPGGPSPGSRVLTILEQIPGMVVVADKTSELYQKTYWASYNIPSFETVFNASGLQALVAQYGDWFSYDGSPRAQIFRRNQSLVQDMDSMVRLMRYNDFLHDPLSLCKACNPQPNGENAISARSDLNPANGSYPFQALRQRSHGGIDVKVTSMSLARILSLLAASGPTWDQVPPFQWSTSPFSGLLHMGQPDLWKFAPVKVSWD
Chain of UniProt O95453 (O95453 whole entry, looked up): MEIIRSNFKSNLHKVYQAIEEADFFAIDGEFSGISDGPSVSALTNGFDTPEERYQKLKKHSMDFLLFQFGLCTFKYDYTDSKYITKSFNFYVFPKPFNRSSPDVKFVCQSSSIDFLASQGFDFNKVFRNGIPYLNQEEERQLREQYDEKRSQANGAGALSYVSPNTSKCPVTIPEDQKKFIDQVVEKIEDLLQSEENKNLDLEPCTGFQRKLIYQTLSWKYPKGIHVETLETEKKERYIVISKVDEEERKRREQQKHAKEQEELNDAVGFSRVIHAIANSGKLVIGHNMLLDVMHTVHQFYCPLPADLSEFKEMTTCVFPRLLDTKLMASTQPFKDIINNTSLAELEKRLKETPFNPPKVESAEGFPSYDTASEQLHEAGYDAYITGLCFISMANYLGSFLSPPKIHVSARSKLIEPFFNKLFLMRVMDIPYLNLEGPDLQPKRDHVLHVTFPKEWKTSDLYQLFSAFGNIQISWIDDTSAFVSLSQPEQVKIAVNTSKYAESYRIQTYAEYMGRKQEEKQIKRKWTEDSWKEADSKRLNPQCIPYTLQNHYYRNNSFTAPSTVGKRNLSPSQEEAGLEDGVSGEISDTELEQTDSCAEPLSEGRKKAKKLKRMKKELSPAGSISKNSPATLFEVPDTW
Chain of UniProt O15530 (O15530 whole entry, looked up): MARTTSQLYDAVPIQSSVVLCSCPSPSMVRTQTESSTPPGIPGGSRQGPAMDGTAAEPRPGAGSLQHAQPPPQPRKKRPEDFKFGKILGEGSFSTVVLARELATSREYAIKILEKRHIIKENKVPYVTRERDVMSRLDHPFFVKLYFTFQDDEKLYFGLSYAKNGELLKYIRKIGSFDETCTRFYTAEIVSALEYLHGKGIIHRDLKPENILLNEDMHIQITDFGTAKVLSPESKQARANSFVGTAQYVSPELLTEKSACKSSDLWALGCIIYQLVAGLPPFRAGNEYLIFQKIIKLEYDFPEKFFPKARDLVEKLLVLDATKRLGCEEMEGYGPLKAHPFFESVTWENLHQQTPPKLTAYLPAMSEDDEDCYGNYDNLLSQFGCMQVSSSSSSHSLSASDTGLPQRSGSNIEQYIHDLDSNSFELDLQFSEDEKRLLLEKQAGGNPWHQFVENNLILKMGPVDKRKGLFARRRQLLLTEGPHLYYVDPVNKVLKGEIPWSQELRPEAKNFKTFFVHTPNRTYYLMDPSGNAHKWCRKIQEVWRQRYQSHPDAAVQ
Chain of UniProt Q15185 (Q15185 whole entry, looked up): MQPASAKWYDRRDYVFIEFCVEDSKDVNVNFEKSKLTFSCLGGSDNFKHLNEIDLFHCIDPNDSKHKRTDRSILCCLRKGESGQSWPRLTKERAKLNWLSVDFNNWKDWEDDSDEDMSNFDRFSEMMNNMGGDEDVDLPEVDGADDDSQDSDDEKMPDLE

log2 fold change, inactive:
PRPF40A (UniProt O75400) 0.073, PHAX (UniProt Q9H814) -0.045, PDPK1 (UniProt O15530) -0.018, PDE4DIP isoform 4 (UniProt Q5VU43) -0.023, PIR (UniProt O00625) 0.085, PSMC2 (UniProt P35998) 0.036, PEX16 isoform 2 (UniProt Q9Y5Y5) -0.07, PLEKHM2 (UniProt Q8IWE5) 0.038, PRIM1 (UniProt P49642) 0.074, PRPF31 (UniProt Q8WWY3) 0.106, PCNT (UniProt O95613) -1.05, PTGR2 (UniProt Q8N8N7) 0.234, PSMC5 (UniProt P62195) 0.032, PRKCA (UniProt P17252) -0.021, PRMT3 (UniProt O60678) 0, PARN (UniProt O95453) -0.058, PRKAA1 isoform 2 (UniProt Q13131) 0.021, PJA2 (UniProt O43164) -0.024, PRPF3 (UniProt O43395) -0.005, PITRM1 isoform 2 (UniProt Q5JRX3) 0.018, PLA2G15 (UniProt Q8NCC3) -0.063, PIP4K2B (UniProt P78356) 0.039, PDE2A (UniProt O00408) -0.012, PIP4P2 (UniProt Q8N4L2) -0.045, PRKCD (UniProt Q05655) -0.045, PLCB3 (UniProt Q01970) -0.032, POLR2B (UniProt P30876) 0.005, PPIL4 (UniProt Q8WUA2) 0.04, PCTP (UniProt Q9UKL6) 0.026, PDE12 (UniProt Q6L8Q7) -0.01, PPP1R12A (UniProt O14974) -0.032, PIP4P1 isoform 2 (UniProt Q86T03) -0.002, PDS5B (UniProt Q9NTI5) -0.058, PTGES3 (UniProt Q15185) 0.034, PLBD2 (UniProt Q8NHP8) -0.008, PRKAR1B (UniProt P31321) 0.133, PSMD2 (UniProt Q13200) 0.136
